# Measured values from PubChem BioAssay (NCI).
# About 79,000 compounds went through this panel and 15% of them were active in at least one assay; those are over-represented in the sample as a whole. Unmarked numbers belong to inactive results. Calls of active or inactive are those of the source. Rule as the data show it: active = growth inhibition above about 70%; inactive = the rest.
# How the values were obtained:
# [1] = NCI Yeast Anticancer Drug Screen. Data for the mlh1 rad18 strain (AID 175); conditions: S. cerevisiae mlh1 rad18 strain growth inhibition; at 50.0 µM; stronger effect = higher value
# Outline: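 Test agents were incubated with a yeast strain of defined genotype (DNA damage repair defect). Inhibition of growth was derived by comparison with vehicle-exposed cultures.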
# [2] = NCI Yeast Anticancer Drug Screen. Data for the sgs1 mgt1 strain (AID 161);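 also: 0% = growth of cultures given vehicle only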; conditions: S. cerevisiae sgs1 mgt1 strain, at 50.0 µM, stronger effect = higher value
# Outline: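 Compounds are added to genetically altered yeast, and growth is compared with cultures given vehicle alone to give percent inhibition.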
# [3] = NCI Yeast Anticancer Drug Screen. Data for the cln2 rad14 strain (AID 165);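 also: 0% = growth equal to vehicle treated cultures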; conditions: S. cerevisiae cln2 rad14 strain, at 50.0 µM, stronger effect = higher value
# Outline: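 Relative to vehicle controls, growth inhibition of compound-treated cln2 rad14 yeast was recorded.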
# [4] = NCI Yeast Anticancer Drug Screen. Data for the bub3 strain (AID 167); conditions: S. cerevisiae bub3 mutant strain, at 50.0 µM, stronger effect = higher value
# Outline: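 Inhibition values come from growth of compound-treated mutant yeast normalised to vehicle-treated controls.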
# [5] = NCI Yeast Anticancer Drug Screen. Data for the mec2-1 strain (AID 157); conditions: S. cerevisiae mec2-1 strain, at 50.0 µM, stronger effect = higher value
# Outline: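 Readout is yeast growth inhibition, normalised to vehicle-treated controls, in the mec2-1 strain exposed to compound.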
smiles,measurement,setting,value
N=C(N)c1ccc(N=Nc2c(O)ccc3cc(O)ccc23)cc1,growth inhibition,[1],-27.5%
CC(C)n1c2c([n+](C)c1/C=C/c1ccccc1)C(=O)c1ccccc1C2=O,growth inhibition,[2],89.9% (active)
same,growth inhibition,[3],88.9% (active)
same,growth inhibition,[4],50.4%
Nc1ccc2ccc(N)cc2c1,growth inhibition,[1],-33.1%
N=C(N)c1ccc(N=NNc2ccc(C(=N)N)cc2)cc1,growth inhibition,[1],84% (active)
[Br][Sn]([CH2][Sn]([Br])([c]1ccccc1)[c]1ccccc1)([c]1ccccc1)[c]1ccccc1,growth inhibition,[1],81.8% (active)
CCCCOc1cc(C(=O)NCCN(CC)CC)c2ccccc2n1,growth inhibition,[5],-9.6%
same,growth inhibition,[1],1.9%
